About 79,000 compounds went through this panel and 15% of them were active in at least one assay; those are over-represented in the sample as a whole. Calls of active or inactive are those of the source. Cut-off read from the data, not from the text of the source: active = growth inhibition above about 70%; inactive = the rest.
Test: NCI Yeast Anticancer Drug Screen. Data for the sgs1 mgt1 strain (AID 161);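 note: 0% = growth of cultures given vehicle only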
Conditions: S. cerevisiae sgs1 mgt1 strain, at 50.0 µM, stronger effect = higher value
In short: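 Yeast cells carrying a defined DNA-repair defect were exposed to test compounds. Growth inhibition was measured relative to vehicle-treated controls.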

Row | Structure (SMILES) | growth inhibition
1 | O=C(O)/C=C/C(=O)Nc1ccc(Cl)cc1C(=O)c1ccccc1 | 33% (inactive)
2 | c1ccc(CNCCN(Cc2ccccc2)Cc2ccccc2)cc1 | 36.4% (inactive)
3 | COc1ccc(OC)c(C(C)=O)c1 | -94% (inactive)
4 | CCO/C(C)=C(/C(C)=O)C(=O)NC1CCCCC1 | -0.1% (inactive)
5 | Fc1ccc(-c2cc(-c3ccc(F)cc3)cc(-c3ccc(F)cc3)c2)cc1 | 13.2% (inactive)
6 | CCN(C(=O)c1ccc([N+](=O)[O-])cc1)C(c1ccccc1)P(=O)(c1ccccc1)c1ccccc1 (stereo not drawn) | -15.1% (inactive)
7 | O=[N+]([O-])c1ccc(C2ON2C2CCCCC2)cc1 (stereo not drawn) | 18.7% (inactive)
8 | NCc1ccccc1F | 12.3% (inactive)
9 | NC(CCC(=O)NC(CSCNC(=O)Nc1ccc(Cl)cc1)C(=O)NCC(=O)O)C(=O)O (stereo not drawn) | -1.65% (inactive)
10 | O=C(O)CCNCCCCNCCC(=O)O | -23.9% (inactive)
11 | COc1ccc(/C=N\S(=O)(=O)c2ccc(OC)cc2)cc1 | 15.1% (inactive)
12 | O=C(N/N=C\c1cccnc1)Nc1ccc(N=Nc2ccccc2)cc1 | -1.9% (inactive)
13 | N=c1oc2ccc([N+](=O)[O-])cc2cc1C(=O)NCc1ccccc1 | -13.9% (inactive)
14 | CCOC(OCC)C(O)c1ccccc1 (stereo not drawn) | -11.9% (inactive)
15 | COC(=O)CC1(CC(=O)O)SCCS1 | 11.5% (inactive)
16 | CCOC(=O)/C(CC)=N\O | 3.75% (inactive)
17 | Cc1cc2nc(NN)[nH]c2cc1C | -17.5% (inactive)
18 | CSc1nc(NC2OCC(O)C(O)C2O)cc(=O)n1C (stereo not drawn) | 7.4% (inactive)
